The results in this text go back to PubChem BioAssay (Tox21).

“And” between values parts separate entries of the source, which are not always exact repeats. Equal entries are not always repeated. Records with an inconclusive call do not appear. Some compounds were tested as several samples or in several runs, with calls that do not always agree. The source made the active and inactive calls. Unless noted, the call rests on the fitted dose curve; in most records, active means well fitted curve in the direction sought with a large enough effect in the repeat runs; inconclusive means weak or mixed curves; inactive means no such curve, though single readings can be large; an effect the other way counts as inactive or inconclusive.

Assay [1] in a line: qHTS assay to identify small molecule agonists of the progesterone receptor (PR) signaling pathway - cell viability counter screen (AID 1346799; calls by dose curve; further: nearly all actives have a fitted effect of over 45% in size). An outline of the steps:
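Counter screen for cytotoxicity: compound-treated PR-UAS-bla HEK293T cells (16 hr, 37C, 5% CO2) were assayed with CellTiter-Glo, luminescence measured after 30 min at room temperature.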
(In general: qHTS replaces the single test concentration by a dilution series.)

Assay [2] in a line: qHTS assay to identify small molecule antagonists of the TGF-beta/Smad signaling pathway - cell viability counter screen (AID 1346824). Further: nearly all actives have a fitted effect of over 50% in size. In short, it runs like this: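 Cytotoxicity counter-screen run in the same wells as the beta-lactamase Smad reporter read: CellTiter-Glo luminescence after 30 min at room temperature. HEK 293T SBE-bla cells had 5 hr compound exposure at 37 C with TGF-beta1 (0.25 ng/mL stock).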

Assay [3] can be described thus: qHTS assay to identify small molecule agonists of the TGF-beta/Smad signaling pathway - cell viability counter screen (AID 1346829). Further: top concentration of the series differs between compounds; nearly all actives have a fitted effect of over 45% in size. In short, it runs like this: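 After overnight seating at 37 C and 5% CO2, reporter cells got compounds for 5 hr and FRET substrate for 2 hr; cell viability then came from CellTiter-Glo luminescence.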
Assay [4] can be described thus: qHTS assay to identify small molecule agonists of the TGF-beta/Smad signaling pathway (AID 1346859; active means well fitted activation curve with a large enough effect in the signal ratio in the repeat runs, not every such curve was filed as active; the % refers to the signal ratio; further: series mostly up to about 77 µM). An outline of the steps: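 Smad-responsive beta-lactamase reporter cells (HEK 293T) received compounds from DMSO stocks after overnight attachment, were incubated 5 hr, then treated 2 hr with FRET substrate before dual-emission fluorescence measurement (405 nm excitation).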

Assay [5] concerns the target Thyrotropin-releasing hormone receptor (Homo sapiens) (UniProt P34981). In words: qHTS assay to identify small molecule antagonists of the thyrotropin-releasing hormone receptor (TRHR) signaling pathway (AID 1346877; active means well fitted inhibition curve with a large enough effect in the repeat runs, not every such curve was filed as active; further: series mostly up to about 51 µM). An outline of the steps:
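Human TRHR in HEK293 cells; inhibition of the intracellular calcium rise triggered by 1 nM TRH was followed by fluorescence over 3 min. Compounds were run at 15 concentrations, three replicates each.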

For assay [6] the target is unchanged. In words: qHTS assay to identify small molecule agonists of the thyrotropin-releasing hormone receptor (TRHR) signaling pathway (AID 1346891; calls by dose curve;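 further: HEK293 cells expressing TRHR with calcium dye readout; series mostly up to about 58 µM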). In short, it runs like this: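 Agonist-mode calcium mobilisation screen: TRHR-transfected HEK293 cells cultured overnight (18 h), dye-loaded for 2 h at 37 °C, exposed to compounds, and monitored by fluorescence for 3 min.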

A short description of assay [7]: Human pregnane X receptor (PXR) small molecule agonists, qHTS cell viability counter screen (AID 1346977). Further: nearly all actives have a fitted effect of over 50% in size. In short, it runs like this: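 Measures live-cell protease fluorescence (CellTiter-Fluor) in PXR-Luc HepG2 cells treated 24hr with compounds at 37C. Cells had 5hr to attach before pin transfer of DMSO solutions.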
A short description of assay [8]: Caspase-3/7 induction in HepG2 cells by small molecules, qHTS assay (AID 1346978). Further: nearly all actives have a fitted effect of over 15% in size. An outline of the steps:
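Caspase-3/7 induction was measured by Caspase-Glo 3/7 luminescence (30 min, room temperature) after a 17 hr compound exposure of wild-type HepG2 cells seeded at 2,000 per well and pre-incubated 5 hr.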

The nature of assay [9]: Caspase-3/7 induction in CHO-K1 cells by small molecules, qHTS assay (AID 1346980). Further: nearly all actives have a fitted effect of over 15% in size. An outline of the steps:
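Luminescent Caspase-Glo 3/7 read (30min, room temperature) quantified apoptosis induction. Cells were wild-type CHO-K1, treated with compound for 17hr at 37 C and 5% CO2.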

Assay [10] can be described thus: Caspase-3/7 induction in HepG2 cells by small molecules, qHTS cell viability counter screen (AID 1346981). Further: series mostly up to about 92 µM; nearly all actives have a fitted effect of over 30% in size. In short, it runs like this: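 The parent HepG2 line is plated at 2,000 cells per well and rested 5 hr before compound pinning from DMSO stocks. Following a 16-hr treatment at 37 C, a fluorogenic live-cell substrate (CellTiter-Fluor) reports viability after 1 hr.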

Assay [11] addresses Nuclear receptor subfamily 1 group I member 2 (Homo sapiens) (UniProt O75469). In words: Human pregnane X receptor (PXR) small molecule agonists, qHTS assay (AID 1346982). Further: nearly all actives have a fitted effect of over 35% in size. Further: potency means the concentration at half of the fitted maximal effect. An outline of the steps:
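After plating in 5% charcoal-stripped FBS and a 5 hr rest, PXR-Luc HepG2 cells received compounds in DMSO. Following 24 hr at 37 C, ONE-Glo was added and light output read.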

Assay [12] addresses Cytochrome P450 2D6 (Homo sapiens) (UniProt P10635). The assay can be described thus: Cytochrome P450 Family 2 Subfamily D Member 6 (CYP2D6) small molecule antagonists: luciferase reporter qHTS assay (AID 1671196). Further: nearly all actives have a fitted effect of over 50% in size. Further: potency means the concentration at half of the fitted maximal effect. In short, it runs like this:
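Quantitative HTS of Tox21 chemicals against CYP2D6 using a luminescent proluciferin substrate. After NADPH addition, 1 h room-temperature reaction; luminescence recorded 20 min post detection reagent.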
In general terms: A reporter such as luciferase makes a cellular process visible.

In assay [13] the target is Cytochrome P450 2C19 (Homo sapiens) (UniProt P33261). The assay can be described thus: Cytochrome P450 Family 2 Subfamily C Member 19 (CYP2C19) small molecule antagonists: luciferase reporter qHTS assay (AID 1671197). Further: nearly all actives have a fitted effect of over 65% in size. Further: potency means the concentration at half of the fitted maximal effect. In short, it runs like this:
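Inhibition of CYP2C19 was scored from loss of luminescence in a P450-Glo proluciferin substrate assay, NADPH-started and run 1 h at 37C, with ketoconazole as positive control.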

For assay [14], the target named is Cytochrome P450 2C9 (Homo sapiens) (UniProt P11712). In words: Cytochrome P450 Family 2 Subfamily C Member 9 (CYP2C9) small molecule antagonists: luciferase reporter qHTS assay (AID 1671198). Further: nearly all actives have a fitted effect of over 50% in size. Further: potency means the concentration at half of the fitted maximal effect. An outline of the steps:
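Enzyme-substrate mix preincubated with compound 10 min at room temperature; reaction started with NADPH regeneration solution, 1 h 37C. Luminescent luciferin product read after 20 min detection reagent.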

For assay [15], the target named is Cytochrome P450 1A2 (Homo sapiens) (UniProt P05177). In words: Cytochrome P450 Family 1 Subfamily A Member 2 (CYP1A2) small molecule antagonists: luciferase reporter qHTS assay (AID 1671199). Further: nearly all actives have a fitted effect of over 50% in size. Further: potency means the concentration at half of the fitted maximal effect. An outline of the steps:
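Quantitative high-throughput format using the P450-Glo CYP1A2 system. Reaction initiated by NADPH regeneration solution, 1 h at room temperature, then stopped with detection reagent; luminescence measured 20 min later.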

Assay [16] can be described thus: qHTS assay to identify small molecule antagonists of the progesterone receptor (PR) signaling pathway - cell viability counter screen (AID 1346798). An outline of the steps: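 Same-well multiplex: after 16 hr at 37C with compound and R5020 stimulation, HEK293T cells carrying a UAS-bla reporter received LiveBLAzer substrate (2 hr RT), then CellTiter-Glo (30 min RT) for luminescent viability.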

Assay [17] in a line: Caspase-3/7 induction in CHO-K1 cells by small molecules, qHTS cell viability counter screen (AID 1346979). Further: nearly all actives have a fitted effect of over 35% in size. Further: potency means the concentration at half of the fitted maximal effect. In short, it runs like this: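 In the same wells as the caspase read, viability of compound-treated wild-type CHO-K1 cells was assessed using CellTiter-Fluor, added after 16hr at 37C and measured by fluorescence following 1hr further incubation.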
For assay [18], the target named is Nuclear receptor subfamily 1 group I member 2 (Rattus norvegicus) (UniProt Q9R1A7). In words: Rat pregnane X receptor (rPXR) activation by small molecules, qHTS assay (AID 1346983). Further: nearly all actives have a fitted effect of over 20% in size. Further: potency means the concentration at half of the fitted maximal effect. As to conditions: rPXR luciferase reporter cells, One-Glo luminescence, 24 h; max activation: stronger effect = higher value. In short, it runs like this: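 Luminescent readout (One-Glo luciferase, 30 min room temperature) followed 24 hr compound treatment at 37 C of rPXR cells plated 2,000 per well and preincubated 5hr; qHTS format with compounds delivered in DMSO.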

Assay [19] concerns the target Nuclear receptor subfamily 1 group I member 2 (Homo sapiens) (UniProt O75469). In words: Human pregnane X receptor (PXR) activation by small molecules, qHTS assay (AID 1346985). Further: nearly all actives have a fitted effect of over 40% in size. In short, it runs like this:
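DPX-2 cells (HepG2 co-transfected with a PXR response element and a CYP3A4-promoter luciferase construct) were seeded at 2,000 per well, rested 5 hr at 37C, then exposed to DMSO-dissolved compounds for 24 hr. Activation was read as luciferase luminescence.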
On the % scale 0 is the no-effect control and ±100 the full control effect.

Cytochrome P450 2D6 (Homo sapiens), sequence (P10635 whole entry, looked up): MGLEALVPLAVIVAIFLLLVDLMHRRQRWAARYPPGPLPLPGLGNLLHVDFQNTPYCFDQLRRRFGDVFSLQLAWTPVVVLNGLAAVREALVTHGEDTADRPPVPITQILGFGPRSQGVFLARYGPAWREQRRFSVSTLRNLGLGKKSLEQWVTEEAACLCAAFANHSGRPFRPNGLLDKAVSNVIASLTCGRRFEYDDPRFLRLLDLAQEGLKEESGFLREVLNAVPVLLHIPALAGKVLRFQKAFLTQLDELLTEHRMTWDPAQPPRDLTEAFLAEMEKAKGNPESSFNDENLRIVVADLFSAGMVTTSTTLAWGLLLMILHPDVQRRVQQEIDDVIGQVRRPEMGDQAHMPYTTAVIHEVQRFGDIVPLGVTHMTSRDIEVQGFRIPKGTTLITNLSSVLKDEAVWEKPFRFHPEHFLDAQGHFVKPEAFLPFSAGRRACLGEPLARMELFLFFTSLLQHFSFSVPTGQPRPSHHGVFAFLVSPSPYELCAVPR
Thyrotropin-releasing hormone receptor (Homo sapiens), sequence (P34981 whole entry, looked up): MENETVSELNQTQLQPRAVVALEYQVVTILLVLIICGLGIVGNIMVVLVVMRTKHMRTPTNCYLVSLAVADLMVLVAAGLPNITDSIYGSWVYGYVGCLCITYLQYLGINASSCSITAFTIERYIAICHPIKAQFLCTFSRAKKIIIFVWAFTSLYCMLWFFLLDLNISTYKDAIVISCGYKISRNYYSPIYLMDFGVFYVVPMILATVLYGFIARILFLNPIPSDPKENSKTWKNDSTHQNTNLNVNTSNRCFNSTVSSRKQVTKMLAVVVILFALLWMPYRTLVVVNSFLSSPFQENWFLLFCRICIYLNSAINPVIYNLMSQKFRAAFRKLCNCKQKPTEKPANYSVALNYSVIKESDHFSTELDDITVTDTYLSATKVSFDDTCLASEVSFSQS
Nuclear receptor subfamily 1 group I member 2 (Rattus norvegicus), sequence (Q9R1A7 whole entry, looked up): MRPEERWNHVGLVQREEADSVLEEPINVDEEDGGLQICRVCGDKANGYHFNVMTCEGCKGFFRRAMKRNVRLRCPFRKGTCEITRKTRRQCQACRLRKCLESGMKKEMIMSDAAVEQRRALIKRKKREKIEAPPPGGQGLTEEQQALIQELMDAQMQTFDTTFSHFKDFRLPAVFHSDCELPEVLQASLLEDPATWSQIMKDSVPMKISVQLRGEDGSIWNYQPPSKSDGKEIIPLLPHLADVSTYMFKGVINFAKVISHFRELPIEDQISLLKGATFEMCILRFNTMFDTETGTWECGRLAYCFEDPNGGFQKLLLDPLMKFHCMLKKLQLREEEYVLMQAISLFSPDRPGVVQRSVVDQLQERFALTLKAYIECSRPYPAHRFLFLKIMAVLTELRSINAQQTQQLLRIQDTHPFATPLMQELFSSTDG
Cytochrome P450 2C9 (Homo sapiens), sequence (P11712 whole entry, looked up): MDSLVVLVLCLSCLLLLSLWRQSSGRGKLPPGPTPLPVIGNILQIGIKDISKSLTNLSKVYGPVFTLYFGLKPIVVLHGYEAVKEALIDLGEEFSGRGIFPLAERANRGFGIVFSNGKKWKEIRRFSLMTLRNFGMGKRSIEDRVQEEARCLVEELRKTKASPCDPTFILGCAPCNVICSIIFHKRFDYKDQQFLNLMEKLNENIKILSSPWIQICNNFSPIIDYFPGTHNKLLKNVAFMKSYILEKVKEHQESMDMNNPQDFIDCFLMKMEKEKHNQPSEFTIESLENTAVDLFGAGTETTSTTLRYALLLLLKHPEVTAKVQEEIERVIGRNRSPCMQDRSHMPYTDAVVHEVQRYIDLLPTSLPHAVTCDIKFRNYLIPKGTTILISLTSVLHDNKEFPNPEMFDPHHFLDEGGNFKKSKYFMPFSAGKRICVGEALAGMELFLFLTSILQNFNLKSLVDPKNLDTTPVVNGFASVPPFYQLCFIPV
Nuclear receptor subfamily 1 group I member 2 (Homo sapiens), sequence (O75469 whole entry, looked up): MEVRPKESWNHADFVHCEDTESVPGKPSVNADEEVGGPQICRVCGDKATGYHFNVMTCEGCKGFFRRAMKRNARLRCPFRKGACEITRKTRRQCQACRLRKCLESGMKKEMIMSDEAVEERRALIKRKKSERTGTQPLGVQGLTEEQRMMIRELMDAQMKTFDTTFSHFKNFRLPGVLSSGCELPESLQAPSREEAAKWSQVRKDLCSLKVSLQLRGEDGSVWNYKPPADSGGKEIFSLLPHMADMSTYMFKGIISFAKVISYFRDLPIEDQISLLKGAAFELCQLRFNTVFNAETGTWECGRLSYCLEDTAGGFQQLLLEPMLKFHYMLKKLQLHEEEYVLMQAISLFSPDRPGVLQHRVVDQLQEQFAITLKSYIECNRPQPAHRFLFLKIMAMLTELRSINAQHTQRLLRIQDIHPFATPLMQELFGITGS
Cytochrome P450 1A2 (Homo sapiens), sequence (P05177 whole entry, looked up): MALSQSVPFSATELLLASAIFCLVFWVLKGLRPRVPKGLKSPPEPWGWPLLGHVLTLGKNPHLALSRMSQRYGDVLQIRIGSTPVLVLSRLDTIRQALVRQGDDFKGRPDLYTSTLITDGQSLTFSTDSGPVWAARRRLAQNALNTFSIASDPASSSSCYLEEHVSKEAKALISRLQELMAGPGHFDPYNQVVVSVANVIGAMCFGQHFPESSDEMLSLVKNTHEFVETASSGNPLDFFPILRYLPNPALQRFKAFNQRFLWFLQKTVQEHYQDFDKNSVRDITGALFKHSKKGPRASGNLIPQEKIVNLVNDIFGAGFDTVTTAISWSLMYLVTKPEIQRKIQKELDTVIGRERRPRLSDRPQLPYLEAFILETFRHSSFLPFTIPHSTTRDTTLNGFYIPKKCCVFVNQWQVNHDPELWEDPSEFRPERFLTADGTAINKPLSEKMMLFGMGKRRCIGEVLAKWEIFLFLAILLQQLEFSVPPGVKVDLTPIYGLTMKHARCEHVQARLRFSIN
Cytochrome P450 2C19 (Homo sapiens), sequence (P33261 whole entry, looked up): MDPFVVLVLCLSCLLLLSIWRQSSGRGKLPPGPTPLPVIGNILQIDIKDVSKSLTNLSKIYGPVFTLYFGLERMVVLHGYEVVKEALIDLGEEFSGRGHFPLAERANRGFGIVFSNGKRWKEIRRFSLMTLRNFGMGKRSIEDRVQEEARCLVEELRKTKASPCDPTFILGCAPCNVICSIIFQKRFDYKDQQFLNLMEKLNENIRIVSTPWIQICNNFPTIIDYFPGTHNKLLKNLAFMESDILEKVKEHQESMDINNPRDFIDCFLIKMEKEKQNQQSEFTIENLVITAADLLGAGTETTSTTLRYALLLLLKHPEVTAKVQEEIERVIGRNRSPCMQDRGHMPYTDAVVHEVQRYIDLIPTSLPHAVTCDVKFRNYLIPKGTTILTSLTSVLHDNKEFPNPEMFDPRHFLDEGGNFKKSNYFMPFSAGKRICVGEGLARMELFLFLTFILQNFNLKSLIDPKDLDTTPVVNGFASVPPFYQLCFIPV

Take `CCCCCCCCCCCCOCCO`: the Potency entry in [1], in assay [2], in assay [3], in assay [5], in assay [7] and in assay [8] was “inactive” in each case. In addition, the Potency entry in [10] and in assay [12] was “inactive” throughout. The compound was called inactive in assay [4], in assay [6] and in assay [9]. The Potency in assay [11] is 61.1 µM (active) and inactive; in [13] it was 25.2 µM (active) and inactive; in assay [14] it was 39.9 µM (active); in [15], 31.7 µM (active) and 34.7 µM (active).
For the compound `CCOC(=O)NNc1nncc2ccccc12`, the Potency entry in [16], in assay [1], in assay [2], in assay [3], in assay [7] and in [8] was “inactive” each time. The Potency entry in assay [17], in [10], in assay [11], in assay [13] and in assay [14] was “inactive” in each case. In addition, the call in assay [4] and in assay [9] was inactive. Besides, the Potency in assay [12] was 35.6 µM (active); in assay [15], 20 µM (active).
In the case of `C#C[C@]1(O)CC[C@H]2[C@@H]3CCC4=CC(=O)CC[C@@H]4[C@H]3CC[C@@]21C`, the Potency result in [16], in [1], in assay [2], in [3], in assay [7] and in [8] was “inactive” throughout. Also, the Potency entry in assay [10], in assay [19], in assay [12] and in assay [15] was “inactive” each time. Also, the compound was called inactive in assay [4] and in assay [9]. Further, the Potency in assay [17] was 61.1 µM (active); in [11] it was 48.6 µM (active); in assay [13], 5.03 µM (active) and 4.36 µM (active). Moreover, in [18], the max activation is -1% (inactive).
On to `COc1ccc(Cl)cc1C(=O)NCCc1ccc(S(=O)(=O)NC(=O)NC2CCCCC2)cc1`, for which the Potency result in [16], in [1], in assay [2], in [3], in [5] and in assay [7] was “inactive” throughout. Besides, the Potency entry in assay [8], in assay [17], in assay [10], in assay [12], in assay [13] and in assay [15] was “inactive” in each case. Also, the compound was called inactive in assay [6] and in assay [9].
`CCc1ccc(CCOc2ccc(CC3SC(=O)NC3=O)cc2)nc1` (stereo unspecified): the Potency entry in assay [1], in assay [2], in assay [3], in [7], in assay [8] and in assay [17] was “inactive” throughout. The Potency result in [10], in assay [12], in assay [13] and in assay [15] was “inactive” each time. The compound was called inactive in [6] and in assay [9]. Besides, the max activation in assay [18] was -8.65% (inactive). The Potency in assay [14] was 31.7 µM (active) and 30.9 µM (active).
With `c1ccc2scnc2c1`, the Potency result in assay [16], in assay [1], in assay [2], in assay [3], in assay [7] and in [8] was “inactive” throughout. The Potency result in [17], in [10], in [11], in [12], in assay [13] and in [14] was “inactive” throughout. Also, the compound was classed as inactive in [4] and in assay [9].
With `O=C(O)CCCC[C@@H]1SC[C@@H]2NC(=O)N[C@@H]21`, the Potency entry in assay [16], in assay [1], in assay [2], in assay [3], in assay [7] and in [8] was “inactive” throughout. Moreover, the Potency entry in assay [17], in [10], in [11], in assay [12], in assay [13] and in [14] was “inactive” each time. For the same compound, in assay [15], the Potency result is “inactive”. The compound was called inactive in [4] and in assay [9].
Regarding `CC(=O)CC(=O)Nc1ccccc1`, the Potency entry in assay [16], in assay [1], in assay [2], in [3], in assay [7] and in [8] was “inactive” each time. Further, the Potency entry in [17], in assay [10], in assay [11] and in assay [12] was “inactive” in each case. For the same compound, the result in assay [4] and in [9] was inactive. For the same compound, the Potency in assay [13] was 70.9 µM (active); in assay [15] it was 35.5 µM (active) and 39.9 µM (active).
Consider `c1ccc(OCCOc2ccccc2)cc1`, for which the Potency entry in assay [16], in [1], in [2], in [3], in [7] and in assay [8] was “inactive” in each case. The Potency entry in assay [17], in [10] and in assay [12] was “inactive” throughout. The call in assay [4] and in [9] was inactive. The Potency is 61.1 µM (active) and 24.3 µM (active) in assay [11]; 5.02 µM (active) and 5.03 µM (active) in assay [13]; 28.2 µM (active) and 22.4 µM (active) in [14]; 15.9 µM (active) and 20 µM (active) in assay [15].
With `COCCCOc1ccnc(CS(=O)c2nc3ccccc3[nH]2)c1C` (stereo unspecified), the Potency result in assay [16], in assay [2], in assay [3], in assay [5], in assay [7] and in assay [8] was “inactive” throughout. In addition, the Potency entry in [10] is “inactive”. The result in assay [4], in assay [6] and in assay [9] was inactive. In addition, the Potency in assay [17] was 60.9 µM (active) and inactive; in [18], 14.1 µM (active).
`N[C@@H](Cc1cc(I)c(Oc2cc(I)c(O)c(I)c2)c(I)c1)C(=O)O`: the Potency result in assay [16], in [2], in assay [3], in assay [7], in [8] and in [17] was “inactive” throughout. Moreover, the Potency result in [10], in assay [12] and in assay [13] was “inactive” throughout. Besides, the result in [4] and in [9] was inactive. Also, the max activation in assay [18] is -0.369% (inactive).
